Screening data deposited in PubChem BioAssay by several laboratories.
Compounds with a hit are over-represented: about 1.5% of the library has one in this group of screens.
AI-2 QS modul: modulates the Vibrio harveyi AI-2 quorum sensing system | Vibrio harveyi JMH597 AI-2 luminescence/OD600 ratio, 9 h; active compounds read low; strain lacks LuxN and CqsS sensors; 0 = neutral-control median | activity change, % at 7.5 µM | actives 0.4% (n = 300,000) | AID 2094; in the data active means activity change below about -75%, passing the limit was not always enough;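 further: luminescence divided by OD600 gain over 9 h not by final OD600 alone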
sPLA2-III inh: Inhibits HGIII-sPLA2 liposome hydrolysis, primary screen; Q9NZ20; QFRET BODIPY PC-A2 liposome hydrolysis, fluorescence; inhibition, % at 12.2 µM; actives 0.56% (n = 370,000);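 active means inhibition above mean plus 3 SD of compounds lying within the high and low control bounds, cut at about 19% in these data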;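 further: 0% = median of test compound wells and 100% = no enzyme DMSO wells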
ARNT-TACC3 inh: disruptors of human ARNT/TACC3 interaction. AlphaScreen His-ARNT PAS-B/GST-TACC3 binding, luminescence; TACC3 fragment carries E629A point mutation. inhibition, % at 9.99 µM. actives 0.66% (n = 390,000);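 active means mean inhibition of replicates at least 50% and at least half of replicates each reaching 50%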;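 further: 0% = complete ARNT plus TACC3 wells and 100% = ARNT alone without TACC3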
Rin1 Abl inh: human Rin1-Abl interaction inhibition; P00519+Q13671; TR-FRET Rin1/Abl binding, biochemical; inhibition, % at 7.35 µM; actives 0.4% (n = 360,000); AID 588664; in the data active means inhibition above about 5%, passing the limit was not always enough
hGIII sPLA2 conf: human GIII-sPLA2 inhibition, confirmation | shares compounds with sPLA2-III inh | actives 34% (n = 2,000) | AID 743280 | recombinant hGIII-sPLA2, BODIPY PC-A2 QFRET fluorescence | inhibition, % at 12.2 µM;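 active means mean inhibition across triplicates above the hit cutoff set in the earlier primary screen, cut at about 19% in these data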;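 further: 0% = enzyme with DMSO and 100% = DMSO wells lacking enzyme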
BODIPY interf: counter-screen for HGIII-sPLA2 inhibitors: 535nm fluorescence interference. shares compounds with sPLA2-III inh. BODIPY FL product fluorescence interference, QFRET. inhibition, % at 12.2 µM. actives 8.5% (n = 2,000). AID 743282;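 active means average inhibition above the solvent-only control mean plus 3 SD, cut at about 6% in these data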;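 further: 0% = DMSO with substrate plus product and 100% = DMSO with substrate alone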
535nm interf DR: 535nm optical interference dose response, HGIII-sPLA2 counter-screen; BODIPY FL product fluorescence interference, cell-free; IC50, µM; AID 743455; 240 tested, under 10 active; shares compounds with sPLA2-III inh;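 active means IC50 at or below 10 µM; inactive means IC50 above 10 µM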
An asterisk follows results filed as active; x = no result shown.

SMILES	AI-2 QS modul	sPLA2-III inh	ARNT-TACC3 inh	Rin1 Abl inh	hGIII sPLA2 conf	BODIPY interf	others
O=C(COc1ccc(Br)cc1)NNC(=S)NC(=O)c1ccccc1[N+](=O)[O-]	103.2	23.4*	24.3	-3.0	42.9*	-14.6
O=C(Nc1nnc(-c2ccccc2F)s1)C1CCN(S(=O)(=O)c2ccc(Cl)cc2)CC1	11.0	23.1*	-7.1	0.4	-7.1	-8.3
CCCCCCCCN1C(=O)[C@@H](CC(=O)NCC23CC4CC(CC(C4)C2)C3)C[C@@]2(C(=O)OC)C1=C[C@H](C(C)(C)C)O[C@@H]2C	x	20.6*	x	x	-17.5	-15.8
C[C@H]1CN([C@@H](C)CO)C(=O)CCCn2nncc2CO[C@@H]1CN(C)C(=O)Nc1ccccc1C(F)(F)F	x	x	-1.6	x	x	x
COc1ccc(/C(C)=N/OCC(=O)Nc2nc3ccccc3s2)cc1OC	20.7	-21.4	-14.5	-1.1	x	x
CNC(=O)C[C@@H]1CC[C@H]2[C@H](COc3ccc(NC(=O)Nc4ccc(C)cc4)cc3C(=O)N2C)O1	x	x	-5.4	x	x	x
COc1ccc(NC(=O)Nc2ccc3c(c2)C(=O)N([C@@H](C)CO)C[C@@H](C)[C@H](CN(C)C(=O)Nc2ccc(OC)cc2)O3)cc1	x	x	-2.5	x	x	x
COc1ccc(NC(=O)N[C@H]2CC[C@@H](CCn3cc(-c4ccccc4)nn3)O[C@H]2CO)cc1	x	x	1.6	x	x	x
O=C(NC(=S)Nc1ccc(N2CCCC2)cc1)c1ccccc1[N+](=O)[O-]	41.9	23.1*	-2.4	0.0	17.7	-1.4
CN1CCN(C(=O)[C@@H]2[C@@H](CO)[C@@H]3Cn4c(ccc(-c5cccnc5)c4=O)[C@@H]3N2CC2CC2)CC1	x	x	-0.8	x	x	x
COc1ccc(-n2sc3c(c2=S)-c2cc(OC)ccc2NC3(C)C)cc1	2.8	27.3*	2.6	2.6	12.3	8.1*
COc1cc(O)c2c(=O)c3c(O)ccc(O)c3oc2c1	x	22.1*	6.3	-1.3	7.2	-3.3
COc1ccc(NC(=O)NCc2ccc(Cl)cc2)cc1	-15.9	-1.2	-2.3	3.2	x	x
CO/N=C/c1ccc(Sc2ccc(C)cc2)c([N+](=O)[O-])c1	20.7	2.5	2.0	1.9	x	x
O=C(NNC(=S)NC(=O)c1ccccc1Cl)c1cccc([N+](=O)[O-])c1	46.8	24.6*	-20.4	-0.4	36.6*	-0.6	535nm interf DR=>122
C[C@@H]1CN([C@@H](C)CO)C(=O)c2cc(NS(=O)(=O)c3ccccc3)ccc2O[C@@H](C)CCCCO[C@H]1CN(C)C	x	x	-39.3	x	x	x
NC(c1csc(NC(=O)c2cccc(OC(F)(F)F)c2)n1)c1ccccc1Cl (stereo not drawn)	x	36.9*	x	0.8	24.7*	0.0
CC(C)CCNC(=O)c1ccc(Cn2c(=S)[nH]c3ccccc3c2=O)cc1	22.2	21.4*	-4.9	1.7	19.8*	-11.2
NC(N)=N/N=C(\N=Nc1ccccc1)c1ccc(Cl)cc1	x	27.0*	26.4	-6.9	34.5*	2.1	535nm interf DR=>122
CSc1nnc(-c2cc(C)on2)n1-c1ccccc1	-5.9	20.1*	-1.0	-0.5	-3.0	-3.2
Cn1nccc1C(=O)N1CCc2ccccc21	16.3	86.9*	-2.2	4.0	-0.6	-0.8
O=S(=O)(Nc1ccc(N2CCCCC2)cc1)c1cccs1	50.7	2.2	3.3	2.0	x	x
O=C(Nc1ccccc1F)N1C[C@H]2[C@@H](c3ccccc31)[C@H](CO)N2C(=O)C1CC1	x	x	2.4	x	x	x
CC1CCCCC1NC(=O)CSC1=Nc2ccccc2C2CC=NN12 (stereo not drawn)	x	19.8*	x	0.5	-2.8	-17.6
O=C(NNC(=S)NC(=O)c1ccccc1[N+](=O)[O-])c1ccccc1[N+](=O)[O-]	2.8	22.6*	1.0	0.3	24.0*	-0.3
SMILES	AI-2 QS modul	sPLA2-III inh	ARNT-TACC3 inh	Rin1 Abl inh	hGIII sPLA2 conf	BODIPY interf	others
O=C(CSC(=S)N1CCCCC1)Nc1ncc2c(n1)CCCC2=O	7.2	21.5*	-4.0	-2.3	1.6	-6.6
Cc1ccc(NC(=O)CN(C)C(=O)COC(=O)/C=C/c2cccs2)cc1	29.4	-3.2	4.4	2.0	x	x
CCOC(=S)SCC(=O)Nc1ncc(C)s1	32.9	20.2*	2.4	0.1	-6.7	-6.7
Cc1nn(-c2ccccc2)c(C)c1C(=O)OCC(=O)N(C)C1CCS(=O)(=O)C1 (stereo not drawn)	9.8	19.9*	x	3.8	-0.8	-8.4
COc1ccc2oc(C(=O)Nc3nc(-c4ccccn4)cs3)c(C)c2c1	22.1	21.7*	21.2	-0.5	25.3*	-1.4
O=C(Cn1cnc2ccccc2c1=O)N/N=C/c1ccc(Br)cc1	-14.3	1.6	12.0	0.7	x	x
CCc1nnc(NC(=O)CSc2nncc(=O)n2N)s1	24.6	6.3	-6.2	4.6	x	x
C[C@H]1CN([C@@H](C)CO)C(=O)Cc2cc(NC(=O)CCN3CCOCC3)ccc2O[C@@H]1CN(C)C(=O)Nc1cccc2ccccc12	x	x	0.4	x	x	x
CC(C)n1c(=S)[nH]c2scc(-c3cccs3)c2c1=O	41.2	23.4*	29.6	-5.7	47.7*	9.6*
CN(CCC#N)C(=O)COC(=O)/C=C/c1cccs1	-6.8	19.8*	8.2	0.0	-2.9	-4.7
CCCn1c(=S)[nH]c2cc(Cl)ccc21	6.0	20.9*	-5.7	-4.0	8.7	-5.0
C[C@H](CO)N1C[C@H](C)[C@@H](CN(C)C(=O)Nc2ccc3c(c2)OCO3)Oc2ccc(NS(=O)(=O)c3cn(C)cn3)cc2CC1=O	x	x	-1.2	x	x	x
C[C@H]1CN([C@@H](C)CO)S(=O)(=O)c2ccc(-c3cccc(F)c3)cc2O[C@@H]1CN(C)S(=O)(=O)c1ccccc1	x	x	7.6	x	x	x
C/C(=N\NC(=O)c1ccccc1O)C1C(=O)c2ccccc2C1=O	6.6	-10.4	12.1	-3.1	x	x
C[C@@H]1CN([C@@H](C)CO)C(=O)CCCn2nncc2CO[C@@H]1CN(C)C(=O)Nc1ccccc1C(F)(F)F	x	20.7*	-2.0	-0.2	-3.2	-8.7
CCOC(=O)c1cc(C#N)c(SCC(=O)c2cc(C#N)c(SC)nc2C)nc1C	16.1	19.6*	-12.4	-1.4	-10.7	-3.0
O=C(Nc1ccc(Nc2ccccc2)cc1)c1ccc(Cl)cc1	-23.2	0.9	-0.9	0.6	x	x
CCc1ccc(S(=O)(=O)Nc2cc(SCC(=O)O)c(O)c3ccccc23)cc1	38.2	-0.2	x	6.9	x	x
O=C(NNC(=O)c1ccc2ccccc2c1O)Nc1ccc(F)cc1	8.9	27.7*	-3.0	-0.9	30.5*	1.1	535nm interf DR=>122
CC1(NC(=S)NCCO)CCS(=O)(=O)C1 (stereo not drawn)	14.5	20.1*	-13.1	-3.9	0.5	-7.5
O=C(C[C@H]1C=C[C@@H](NC(=O)c2cccc(F)c2)[C@@H](CO)O1)NCc1ccc(Oc2ccccc2)cc1	x	x	-13.7	x	x	x
CN(C(=O)Nc1ccc(Cl)c(Cl)c1)c1ccccc1C(=O)O	16.1	21.4*	1.2	1.0	5.1	-4.3
